According to PubChem BioAssay:
The source made the active and inactive calls.

Experiments:
[1] = test system: Plasmodium falciparum Sir2 (PF13_0152, Sir2A); assay: pfSir2 binders on small-molecule microarrays, primary screen, biochemical, small-molecule microarray, 635 nm fluorescence (AID 1098); conditions: small-molecule microarray binding, fluorescence 635 nm; higher = more signal;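 further: score merges spot fluorescence intensity with its signal-to-noise ratio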
[2] = small-molecule microarray binders of probe aDKK1, primary screen, biochemical, biotinylated probe, 635/667 nm fluorescence (AID 1099); conditions: higher = more signal;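 further: score merges 667nm spot fluorescence with signal to noise across triplicate slides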
[3] = small-molecule microarray binders of probe aCHRDL2, primary screen, biochemical, biotinylated probe, 635/667 nm fluorescence (AID 1100); conditions: higher = more signal
[4] = splicing luciferase reporter signal modulators, primary screen, spliceosome inhibition project, cell-based, HEK293, splice +/- reporter (AID 1101); conditions: luminescence, 24 h, higher = more signal, called active from +8 up or from −8 down;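 further: HEK293 cells carrying a splicing-competent luciferase reporter gene; test concentration not given here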
[5] = biological target: Fibroblast growth factor 10 (Homo sapiens) (UniProt O15520); assay: FGF10 binders on small-molecule microarrays, primary screen, biochemical, small-molecule microarray, 635 nm fluorescence (AID 1102); conditions: FGF10 binding, fluorescence 635 nm, higher = more signal
Sequence of Fibroblast growth factor 10 (Homo sapiens) (O15520 whole entry, looked up): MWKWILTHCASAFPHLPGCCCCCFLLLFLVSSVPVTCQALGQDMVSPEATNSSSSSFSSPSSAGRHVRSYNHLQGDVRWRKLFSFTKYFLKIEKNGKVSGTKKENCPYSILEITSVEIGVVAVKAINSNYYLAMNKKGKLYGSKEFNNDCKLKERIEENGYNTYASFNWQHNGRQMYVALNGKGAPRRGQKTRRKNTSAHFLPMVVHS

[6] = test system: glycogen synthase kinase-3 (GSK3A per assay name; protocol says GSK3B); assay: GSK3 binders on small-molecule microarrays, primary screen, biochemical, small-molecule microarray, 635 nm fluorescence, GSK3A (AID 1103); conditions: small-molecule microarray binding, fluorescence 635 nm; higher = more signal; further: the record names both GSK3A and GSK3B
[7] = biological target: Epidermal growth factor receptor (Homo sapiens) (UniProt P00533); assay: EGFR binders on small-molecule microarrays, primary screen, biochemical, small-molecule microarray, 635 nm fluorescence (AID 1104); conditions: EGFR binding, higher = more signal;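 further: score merges 667 nm emission intensity with spot signal to noise over triplicate slides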
Sequence of Epidermal growth factor receptor (Homo sapiens) (P00533 whole entry, looked up): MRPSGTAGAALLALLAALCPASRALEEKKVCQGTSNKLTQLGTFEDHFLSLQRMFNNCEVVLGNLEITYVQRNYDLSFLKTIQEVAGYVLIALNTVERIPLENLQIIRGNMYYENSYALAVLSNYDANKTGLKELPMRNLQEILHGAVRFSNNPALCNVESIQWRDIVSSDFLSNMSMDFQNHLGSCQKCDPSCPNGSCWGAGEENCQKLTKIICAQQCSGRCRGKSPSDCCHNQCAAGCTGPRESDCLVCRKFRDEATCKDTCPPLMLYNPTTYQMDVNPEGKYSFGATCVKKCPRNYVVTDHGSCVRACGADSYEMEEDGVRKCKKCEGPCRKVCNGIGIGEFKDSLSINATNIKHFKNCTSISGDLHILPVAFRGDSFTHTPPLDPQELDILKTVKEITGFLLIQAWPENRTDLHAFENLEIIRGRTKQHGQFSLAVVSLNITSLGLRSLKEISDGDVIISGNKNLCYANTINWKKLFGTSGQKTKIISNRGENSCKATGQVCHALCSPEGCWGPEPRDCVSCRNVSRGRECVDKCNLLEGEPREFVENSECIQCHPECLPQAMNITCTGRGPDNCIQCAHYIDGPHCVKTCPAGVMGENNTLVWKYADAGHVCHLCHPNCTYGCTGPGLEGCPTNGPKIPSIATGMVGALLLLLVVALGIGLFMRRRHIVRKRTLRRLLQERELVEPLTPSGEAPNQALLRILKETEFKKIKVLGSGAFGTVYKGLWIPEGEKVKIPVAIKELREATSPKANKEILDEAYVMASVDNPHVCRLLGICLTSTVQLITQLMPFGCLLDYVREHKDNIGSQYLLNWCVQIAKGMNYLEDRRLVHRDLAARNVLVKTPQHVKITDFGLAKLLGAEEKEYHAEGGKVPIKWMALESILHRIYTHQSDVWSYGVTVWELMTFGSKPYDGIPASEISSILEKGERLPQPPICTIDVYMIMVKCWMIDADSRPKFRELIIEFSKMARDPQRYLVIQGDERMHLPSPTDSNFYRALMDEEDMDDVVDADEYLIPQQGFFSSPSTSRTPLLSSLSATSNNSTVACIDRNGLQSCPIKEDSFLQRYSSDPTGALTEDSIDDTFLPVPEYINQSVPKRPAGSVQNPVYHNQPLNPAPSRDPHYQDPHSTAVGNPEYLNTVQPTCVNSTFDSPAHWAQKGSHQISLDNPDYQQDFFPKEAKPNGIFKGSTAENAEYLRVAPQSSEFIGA

[8] = biological target: Follistatin-related protein 3 (Homo sapiens) (UniProt O95633); assay: FSTL3 binders on small-molecule microarrays, primary screen, biochemical, small-molecule microarray, 635 nm fluorescence (AID 1105); conditions: FSTL3 binding, higher = more signal;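 further: score merges emission near 667 nm and signal to noise per printed spot across three slides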
Sequence of Follistatin-related protein 3 (Homo sapiens) (O95633 whole entry, looked up): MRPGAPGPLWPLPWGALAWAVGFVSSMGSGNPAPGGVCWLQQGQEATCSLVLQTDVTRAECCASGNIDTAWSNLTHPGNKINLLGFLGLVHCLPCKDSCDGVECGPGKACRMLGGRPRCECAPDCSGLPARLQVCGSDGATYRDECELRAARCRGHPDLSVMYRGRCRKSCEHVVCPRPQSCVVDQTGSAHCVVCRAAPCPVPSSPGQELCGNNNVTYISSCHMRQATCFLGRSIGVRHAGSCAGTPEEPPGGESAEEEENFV

[9] = biological target: Dickkopf-related protein 1 (Homo sapiens) (UniProt O94907); assay: DKK1 binders on small-molecule microarrays, primary screen, biochemical, small-molecule microarray, 635 nm fluorescence scan (AID 1106); conditions: DKK1 binding, higher = more signal;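 further: score merges emission near 667 nm with signal to noise over three replicate slides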
Sequence of Dickkopf-related protein 1 (Homo sapiens) (O94907 whole entry, looked up): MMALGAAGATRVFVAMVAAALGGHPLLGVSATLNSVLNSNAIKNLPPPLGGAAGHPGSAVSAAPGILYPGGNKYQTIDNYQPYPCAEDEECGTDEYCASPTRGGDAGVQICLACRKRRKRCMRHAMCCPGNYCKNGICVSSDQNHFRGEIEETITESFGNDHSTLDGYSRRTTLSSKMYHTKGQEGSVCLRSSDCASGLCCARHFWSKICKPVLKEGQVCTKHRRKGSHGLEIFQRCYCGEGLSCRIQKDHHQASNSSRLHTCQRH

[10] = test system: Inhibin beta A chain (activin A); assay: INHBA (activin A) binders on microarrays, primary screen, biochemical, small-molecule microarray, 635 nm fluorescence scan (AID 1107); conditions: small-molecule microarray binding, higher = more signal;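 further: mouse activin A protein probed at 4.33 µg/mL on printed slides; score merges bound-protein fluorescence near 667 nm with spot signal-to-noise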
[11] = test system: Human papillomavirus type 1a protein E7 (residues 44-93); assay: HPV1a E7 fragment binders on microarrays, primary screen, biochemical, small-molecule microarray, residues 44-93, 635 nm fluorescence (AID 1108); conditions: small-molecule microarray binding, fluorescence 635 nm; higher = more signal;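 further: E7 fragment applied at 1 µg/mL in TBST for 1 h at 4 C; score combines spot fluorescence with its signal to noise ratio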
[12] = modulators of HCV replicon luciferase signal, primary screen, HCV replication inhibitor project, Huh7 cells, luciferase reporter (AID 1109); conditions: 48 h, higher = more signal;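 further: huh7 hepatoma cells harbouring a luciferase neomycin HCV replicon reporter; luciferase luminescence as measure of HCV replicon replication; test concentration not given here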
[13] = biological target: Left-right determination factor 2 (Homo sapiens) (UniProt O00292); assay: LEFTY2 binders on small-molecule microarrays, primary screen, biochemical, small-molecule microarray, 635 nm fluorescence scan (AID 1110); conditions: LEFTY2 binding, higher = more signal
Sequence of Left-right determination factor 2 (Homo sapiens) (O00292 whole entry, looked up): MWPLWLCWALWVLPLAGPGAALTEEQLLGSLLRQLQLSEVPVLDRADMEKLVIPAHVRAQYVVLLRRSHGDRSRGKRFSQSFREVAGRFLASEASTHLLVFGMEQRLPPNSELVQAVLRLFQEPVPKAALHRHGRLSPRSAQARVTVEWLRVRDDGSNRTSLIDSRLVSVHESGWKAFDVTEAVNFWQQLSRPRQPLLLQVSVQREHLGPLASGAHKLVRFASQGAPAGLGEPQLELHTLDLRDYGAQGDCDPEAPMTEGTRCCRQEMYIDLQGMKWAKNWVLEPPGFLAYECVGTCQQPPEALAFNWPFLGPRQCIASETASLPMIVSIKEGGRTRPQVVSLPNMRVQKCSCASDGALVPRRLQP

[14] = biological target: Calmodulin-1 (Homo sapiens) (UniProt P0DP23); assay: CALM1 binders on microarrays, EGTA buffer, profiling panel, biochemical, small-molecule microarray, Cy5-labelled CALM1 (AID 1111); conditions: Cy5-CALM1 binding fluorescence, higher = more signal;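 further: labelled calmodulin applied in Tris saline Tween buffer holding calcium plus EGTA and DTT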
[15] = biological target: Calmodulin-1 (Homo sapiens) (UniProt P0DP23); assay: calcium-bound CALM1 binders on microarrays, profiling panel, artefact control for SMM control-protein annotation, biochemical, small-molecule microarray, Cy5-labelled CALM1, plus calcium (AID 1112); conditions: Cy5-CALM1 binding fluorescence, higher = more signal;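 further: score merges spot fluorescence with signal to noise from triplicate slides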
[16] = small-molecule microarray binders of probe aWnt5a, primary screen, biochemical, biotinylated probe, 635/667 nm fluorescence (AID 1113); conditions: higher = more signal;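 further: score merges 667 nm fluorescence intensity with signal-to-noise per printed feature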
[17] = small-molecule microarray binders of probe aShh, primary screen, biochemical, biotinylated probe, 635/667 nm fluorescence (AID 1114); conditions: higher = more signal;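 further: probe is biotin-labelled aShh protein from a stem cell growth factor screen; measures binding of labelled protein to compounds printed on the slide; score merges feature fluorescence at 667 nm with signal-to-noise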
[18] = small-molecule microarray binders of probe aNog, primary screen, biochemical, biotinylated probe, 635/667 nm fluorescence (AID 1115); conditions: higher = more signal;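 further: probe is biotinylated aNog protein used at 0.15 µg/mL for 1 h at 4 C; z-score combines 667 nm fluorescence of each spot with its signal to noise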
[19] = biological target: Torsin-1A-interacting protein 1 (Homo sapiens) (UniProt Q5JTV8); assay: LAP1 binders from COS7 cell lysate, primary screen, small-molecule microarray, 635/667 nm fluorescence (AID 1116); conditions: COS7-hLAP1 lysate binding, 635 nm fluorescence, higher = more signal
Sequence of Torsin-1A-interacting protein 1 (Homo sapiens) (Q5JTV8 whole entry, looked up): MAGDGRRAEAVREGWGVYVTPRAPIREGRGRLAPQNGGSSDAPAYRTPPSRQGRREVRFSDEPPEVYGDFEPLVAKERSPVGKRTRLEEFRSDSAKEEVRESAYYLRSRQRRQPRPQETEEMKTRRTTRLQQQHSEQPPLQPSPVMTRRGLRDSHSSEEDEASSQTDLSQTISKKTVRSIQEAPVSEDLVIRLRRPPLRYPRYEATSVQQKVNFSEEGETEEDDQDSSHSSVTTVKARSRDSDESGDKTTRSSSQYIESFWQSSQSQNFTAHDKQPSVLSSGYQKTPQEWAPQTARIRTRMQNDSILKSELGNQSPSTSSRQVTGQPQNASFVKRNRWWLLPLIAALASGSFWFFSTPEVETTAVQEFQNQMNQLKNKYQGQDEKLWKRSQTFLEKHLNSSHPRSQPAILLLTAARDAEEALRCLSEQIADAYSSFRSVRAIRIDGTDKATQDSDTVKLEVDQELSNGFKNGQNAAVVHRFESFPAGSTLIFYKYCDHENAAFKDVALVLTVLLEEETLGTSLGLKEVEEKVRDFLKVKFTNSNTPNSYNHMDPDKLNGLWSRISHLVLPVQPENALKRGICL

[20] = biological target: Alpha-bungarotoxin (Bungarus multicinctus) (UniProt P60615); assay: alpha-bungarotoxin binders on microarray, profiling panel, artefact control for SMM control protein annotation, biochemical, small-molecule microarray, Alexa647 label, 635/667 nm fluorescence (AID 1117); conditions: alpha-BTX-A647 binding fluorescence, higher = more signal
Sequence of Alpha-bungarotoxin (Bungarus multicinctus) (P60615 whole entry, looked up): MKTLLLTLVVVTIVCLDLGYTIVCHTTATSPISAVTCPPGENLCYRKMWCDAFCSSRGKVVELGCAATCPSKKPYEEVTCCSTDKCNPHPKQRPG

SMILES | composite z-score [1] | composite z-score [2] | composite z-score [3] | z-score [4] | composite z-score [5] | composite z-score [6] | composite z-score [7] | composite z-score [8] | composite z-score [9] | composite z-score [10] | composite z-score [11] | z-score [12] | composite z-score [13] | composite z-score [14] | composite z-score [15] | composite z-score [16] | composite z-score [17] | composite z-score [18] | composite z-score [19] | composite z-score [20]
O=C1NC(=O)C2C1C=CC(C(O)c1cc(C(F)(F)F)cc(C(F)(F)F)c1)N2Nc1ccccn1 (stereo not given) | 1.57 | -0.0616 | -0.387 | 1.35 (inactive) | 0.163 | -0.164 | 0.22 | 0.431 | 0.0665 | 1.33 | -0.2 | -0.345 | 0.274 | -0.0336 | -0.531 | -0.0165 | -0.214 | 0.566 | 1.88 | 0.143
[N-]=[N+]=Nc1ccccc1[C@H]1OC(c2ccc(OCCCO)cc2)=N[C@@]1(CCS(=O)(=O)c1ccccc1)C(N)=O | 1.53 | 1.01 | 1.37 | -1.36 (inactive) | 1.12 | 0.915 | -0.541 | -0.0805 | 0.0979 | 1.26 | 0.321 | -0.268 | -0.154 | 1.41 | 0.389 | 0.161 | 0.117 | -0.939 | 1.71 | 1.92
C=C[C@@H](COC(=O)OC(C)(C)C)N(Cc1ccc(OC)cc1)S(=O)(=O)c1ccc(Br)cc1 | 0.487 | -0.189 | 0.166 | 0.255 (inactive) | 0.541 | 0.632 | 0.691 | 1 | 0.513 | 0.841 | 1.28 | -0.987 | 0.537 | -0.042 | -0.439 | -0.0977 | 0.0121 | -0.326 | 0.173 | 0.268
COC(=O)[C@@]1(Cc2ccc(F)cc2)[C@H]2c3cc(C(=O)N(C)C)n(Cc4cc(F)c(F)c(F)c4)c3C[C@H]2CN1C(=O)c1ccccc1 | 0.931 | 0.9 | 1.19 | -1.91 (inactive) | 1.16 | 0.744 | -0.024 | 1.08 | -0.85 | 0.529 | 1.32 | -2.75 | -0.323 | 1.6 | 1.01 | 0.245 | 0.566 | 2.27 | 1.16 | 1.17
COCCOC(=O)N1C(=O)[C@@]2(c3cc(C#CCC(C(=O)OC)C(=O)OC)ccc31)[C@H](c1ccccc1OCCO)N1[C@H](c3ccccc3)[C@H](c3ccccc3)OC(=O)[C@H]1[C@@H]2C(=O)NC[C@H](O)c1ccccc1 | 1.36 | 0.877 | 0.326 | 3.84 (inactive) | 1.05 | 1.29 | 1.17 | 1.23 | 0.66 | 0.619 | 0.948 | -2.28 | 1.44 | 0.832 | 0.277 | 0.0718 | 0.275 | 0.237 | 0.876 | 0.926
C=CCOC(=O)[C@H]1[C@@H]2C(=O)O[C@@H](c3ccccc3)[C@@H](c3ccccc3)N2[C@@H](c2ccc(OCCOC(=O)[C@@H]3C[C@@H]4C(=O)N[C@@H](CC(C)C)C(=O)N4[C@@H]3c3ccc(O)cc3)cc2)[C@]12C(=O)Nc1ccccc12 | 1.58 | 0.105 | 0.257 | 0.426 (inactive) | 1.26 | 1.3 | 0.671 | 1.3 | 0.675 | -0.233 | 1.12 | -1.47 | 0.701 | 2.5 | 0.137 | 0.0044 | 0.14 | 0.938 | 1.75 | 1.6
CC[C@@H]1C=C(C(=O)O)[C@H](c2ccc(Br)cc2)N1S(=O)(=O)c1ccc(C)cc1 | 0.118 | 0.495 | 0.882 | 1.28 (inactive) | 0.102 | 0.268 | 0.444 | 0.563 | -0.235 | 1.11 | 0.618 | -0.832 | -0.124 | 1.17 | 0.244 | -0.154 | -0.0769 | 0.581 | 0.532 | 0.535
O=C(c1ccccc1)N1C(=O)[C@@]2(Cc3ccccc31)N=C(c1ccc(OCCCO)cc1)O[C@H]2c1ccccc1 | 1.64 | 1 | 0.965 | -0.663 (inactive) | 1.06 | 1.33 | 0.782 | 1.22 | 0.973 | 0.992 | 1.03 | -2.77 | 0.643 | 0.661 | -0.502 | 0.0919 | -0.369 | 1.57 | 1.61 | 0.902
C=CCNC(=O)[C@@H]1[C@H]2C(=O)O[C@H](c3ccccc3)[C@H](c3ccccc3)N2[C@H](c2ccc(O)cc2)[C@@]12C(=O)Nc1ccc(C#CCNC(N)=O)cc12 | 0.213 | -0.3 | 0.778 | 0.788 (inactive) | 0.0464 | -0.489 | -0.219 | -0.164 | -0.732 | -0.0122 | 1.28 | -0.365 | -1.09 | -0.0555 | -0.28 | -0.124 | 0.157 | -0.125 | 1.4 | -0.234
COc1ccc(CCNC(=O)[C@@]2(Sc3ccc(C)cc3)CC(=O)N(C(C)C)[C@@H]2c2ccc(CO)cc2I)cc1 | 0.699 | 0.187 | 0.778 | -0.658 (inactive) | -0.316 | -1.02 | -0.719 | -0.645 | -0.267 | 1.08 | 0.536 | -2.41 | -1.09 | -0.434 | 0.428 | -0.225 | -0.0553 | 0.905 | 0.341 | -0.333
